Results as given in the supplement of paper PMC7156485.
± gives the standard deviation of the averaged measurements.

What was measured:
Settings in all cases: concentration: 10 µM; 24 h
[1] = tested on: HCC1569; assay: cell number relative to DMSO (% of DMSO); higher = more cells (less growth inhibition / toxicity)
How it was run: (§1)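 H1.0 nuclear intensity or cell number is stated as percent of the plate control, based on the median of replicates, and HCC1569 values were smoothed for positional effects. These came from HCC1569 and TDF cells treated with compounds at 10 µM for 24 h at 37 °C in triplicate, then fixed in 3.7% formaldehyde and stained with a rabbit anti-H1.0 antibody, an AlexaFluor 647 secondary and DAPI.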

[2] = tested on: TDF; assay: as above
How it was run: as §1

[3] = tested on: TDF; assay: H1.0 immunofluorescence intensity relative to DMSO (% of DMSO); higher = stronger H1.0 induction, active = 120 or more
How it was run: as §1

[4] = tested on: HCC1569; assay: H1.0 immunofluorescence intensity relative to DMSO (% of DMSO); higher = stronger H1.0 induction, active = 140 or more
How it was run: as §1

[5] = tested on: HCC1569; assay: H1.0 immunofluorescence intensity relative to DMSO (% of DMSO); higher = stronger H1.0 induction
How it was run: as §1

[6] = tested on: TDF; assay: as above
How it was run: as §1
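Throughout, for H1.0 immunofluorescence intensity relative to DMSO: TDF is a line of transformed human dermal fibroblasts of mesenchymal origin.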
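Throughout, for cell number relative to DMSO: TDF denotes transformed human dermal fibroblasts of mesenchymal origin.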

Structure (SMILES) | cell number [1] | cell number [2] | H1.0 immunofluorescence intensity [3] | H1.0 immunofluorescence intensity [4] | H1.0 immunofluorescence intensity [5] | H1.0 immunofluorescence intensity [6]
CCC1(O)CC2CN(CCc3c([nH]c4ccccc34)C(C(=O)OC)(c3cc4c(cc3OC)N(C=O)C3C(O)(C(=O)OC)C(OC(C)=O)C5(CC)C=CCN6CCC43C65)C2)C1.O=S(=O)(O)O (centres undefined) [Vincristine sulfate] | 57.3 ± 1 | 9.46 ± 1.6 | 167 (active) | 151 (active) |  | 
c1ccc(-c2[nH]ncc2-c2ccnc3ccccc23)nc1 [TGF-b RI Kinase Inhibitor] | 102 | 103 | 91 (inactive) | 110 (inactive) |  | 
O.c1cnc2c(c1)ccc1cccnc12 [1,10-Phenanthroline monohydrate] | 77.2 | 44.8 | 108 (inactive) | 93.9 (inactive) |  | 
NNCCc1ccccc1.O=S(=O)(O)O [Phenelzine sulfate] | 103 | 102 | 95.3 (inactive) | 74.3 (inactive) |  | 
CC(=O)N[C@@H](CS)C(N)=O | 109 | 93.6 |  |  | 103 (inactive) | 96.2 (inactive)
CCCCNC(=O)NS(=O)(=O)c1ccc(C)cc1 [Tolbutamide] | 102 ± 3.9 | 108 ± 11 | 93 (inactive) | 101 (inactive) |  | 
NC(=O)c1ccc(-c2nc(-c3ccc4c(c3)OCO4)c(-c3ccccn3)[nH]2)cc1 | 95.7 | 106 | 95.9 (inactive) | 136 (inactive) |  | 
COc1ccccc1N1CCN(CCCNc2c(C)c(=O)n(C)c(=O)n2C)CC1 [Urapidil, 5-Methyl-] | 105 | 121 | 96.7 (inactive) | 108 (inactive) |  | 
Nc1ccc(O)c(C(=O)O)c1 [5-Aminosalicylic acid] | 107 | 103 |  |  |  | 
NC(=O)c1ccc2nc(-c3ccc(Oc4ccc(Cl)cc4)cc3)[nH]c2c1 [Chk2 Inhibitor II] | 97.4 | 100 | 91.4 (inactive) | 132 (inactive) |  | 
COc1cc2c(cc1OC)C1C(C)c3ccc(OC)c(OC)c3CN1CC2 (centres undefined) [Corydaline] | 96.9 | 106 | 94.4 (inactive) | 84.2 (inactive) |  | 
CCOC(=O)C=Cc1ccc(O)c(OC)c1 [Ferulic acid ethylester] | 98.3 | 95.4 | 90.2 (inactive) | 93.6 (inactive) |  | 
CC1=C(C(=O)O)N2C(=O)C(NC(=O)C(N)C3=CCC=CC3)C2SC1 (centres undefined) [Cephradine] | 100 | 115 | 93.5 (inactive) | 88.5 (inactive) |  | 
O=c1c(O)c(-c2ccc(O)cc2O)oc2cc(O)cc(O)c12 [Morine] | 101 | 109 | 95 (inactive) | 82.4 (inactive) |  | 
O=S1(=O)CCN(CN2CCS(=O)(=O)NC2)CN1 | 98.4 | 99.3 | 88.2 (inactive) | 94 (inactive) |  | 
O=c1[nH][nH]c2nnc(-c3c(-c4ccccc4)nn4ccccc34)cc12 [ERK Inhibitor II,                   Negative control] | 98.3 | 98.8 | 95.5 (inactive) | 122 (inactive) |  | 
Cl.O=C(NCCCCN1CCN(c2cccc(Cl)c2Cl)CC1)c1ccc2c(c1)Cc1ccccc1-2 | 93.5 | 98.2 | 96.4 (inactive) | 116 (inactive) |  | 
CC(C=Cc1cccc(Oc2ccc(F)cc2)c1)N(O)C(N)=O (centres undefined) | 102 | 101 | 102 (inactive) | 89.2 (inactive) |  | 
Nc1nc(Cl)nc2c1ncn2C1OC(CO)C(O)C1F (centres undefined) [Clofarabine] | 90.6 | 45.3 | 119 (inactive) | 93.5 (inactive) |  | 
O=C(O)c1ccccc1Nc1cccc(OCc2ccc3ccccc3n2)c1 | 104 | 97.2 | 91.5 (inactive) | 106 (inactive) |  | 
CNC(CC(C)C)C(=O)NC1C(=O)NC(CC(N)=O)C(=O)NC2C(=O)NC3C(=O)NC(C(=O)NC(C(=O)O)c4cc(O)cc(O)c4-c4cc3ccc4O)C(O)c3ccc(c(Cl)c3)Oc3cc2cc(c3OC2OC(CO)C(O)C(O)C2OC2CC(C)(N)C(O)C(C)O2)Oc2ccc(cc2Cl)C1O.Cl (centres undefined) [Vancomycin hydrochloride from Streptomyces orientalis] | 99.6 | 108 | 90.4 (inactive) | 101 (inactive) |  | 
CC(C)(C)NCC(O)c1ccc(O)c(CO)c1.CC(C)(C)NCC(O)c1ccc(O)c(CO)c1.O=S(=O)(O)O (centres undefined) [Albuterol hemisulfate] | 99.8 | 103 | 92.5 (inactive) | 107 (inactive) |  | 
CC(=O)O.CSC(N)=NCCCC(N)C(=O)O [S-Methyl-L-thiocitrulline acetate] | 99.4 | 108 | 92 (inactive) | 97.5 (inactive) |  | 
CCCCCC=CCC1OC1C=CC(O)CC=CCCCC(=O)O (centres undefined) [Hepoxilin A3] | 107 | 102 | 93.8 (inactive) | 100 (inactive) |  | 
Cn1c(=O)c2[nH]cnc2n(C)c1=O [Theophylline] | 100 | 95.5 | 97 (inactive) | 103 (inactive) |  | 

Structure (SMILES) | cell number [1] | cell number [2] | H1.0 immunofluorescence intensity [3] | H1.0 immunofluorescence intensity [4] | H1.0 immunofluorescence intensity [5] | H1.0 immunofluorescence intensity [6]
Cl.O[Si](CCCN1CCCCC1)(c1ccc(F)cc1)C1CCCCC1 (centres undefined) [Hexahydro-sila-difenidol hydrochloride, p-fluoro analog] | 97.5 | 88.2 | 102 (inactive) | 105 (inactive) |  | 
COc1ncnc(NS(=O)(=O)c2ccc(N)cc2)c1OC [Sulfadoxine] | 104 | 97.4 | 91.9 (inactive) | 89.2 (inactive) |  | 
O=C(O)Cc1c[nH]c2ccc(O)cc12 [(5-hydroxy-3H-indol-3-yl)acetic acid] | 105 | 94.7 | 94.7 (inactive) | 103 (inactive) |  | 
O=c1cc(-c2ccccc2)[nH]c2nc(Cl)ccc12 [7-Chloro-4-hydroxy-2-phenyl-1,8-naphthyridine] | 76.7 | 20.4 | 141 (active) | 116 (inactive) |  | 
NC1CONC1=O (racemic) [DL-Cycloserine] | 101 | 96.8 | 92 (inactive) | 92.3 (inactive) |  | 
Cn1ccc(NC(=O)c2cc(Oc3ccc(C(=O)N4CCC4)c(F)c3)c3c(c2)OC(C)(C)C3)n1 | 103 | 94.2 | 102 (inactive) | 105 (inactive) |  | 
COc1cc(Nc2c(C#N)cnc3cc(OCCCN4CCN(C)CC4)c(OC)cc23)c(Cl)cc1Cl [Bosutinib] | 67 | 7.38 | 135 (active) | 39.6 (inactive) |  | 
CC(C)c1cc(/C=C(\C#N)C(=O)NCCCc2ccccc2)cc(C(C)C)c1O | 89.5 | 81.8 | 97.9 (inactive) | 141 (active) |  | 
CCCCN1CCC(COC(=O)c2cc(Cl)c(N)c3c2OCCO3)CC1.Cl | 102 | 108 | 97.7 (inactive) | 104 (inactive) |  | 
CCCCCCCCCCCCCCCC(O)C(N)CO (racemic) [DL-erythro-Dihydrosphingosine] | 102 | 87.8 | 108 (inactive) | 96.9 (inactive) |  | 
Nc1nc(=O)c2ncn(CCC(CO)CO)c2[nH]1 [Penciclovir] | 103 | 103 | 90.4 (inactive) | 117 (inactive) |  | 
CCCCc1ncc(C=C(Cc2cccs2)C(=O)O)n1Cc1ccc(C(=O)O)cc1.CS(=O)(=O)O [Eprosartan mesylate] | 97.1 | 91.7 | 96.4 (inactive) | 97.4 (inactive) |  | 
O=C1NC(=O)c2c1c(-c1ccccc1)cc1[nH]c3ccc(O)cc3c21 | 59.9 | 51.1 | 101 (inactive) | 91.4 (inactive) |  | 
Cl.c1ccc(C2CCCC2NC2=NCCCCCCCCCCC2)cc1 (centres undefined) [MDL 12,330A hydrochloride] | 105 | 109 | 85.7 (inactive) | 88.1 (inactive) |  | 
Cl.O=S(=O)(c1cccc2c(I)cccc12)N1CCCNCC1 | 105 | 116 | 99.4 (inactive) | 89.8 (inactive) |  | 
CC(C)NCC(O)c1ccc(O)c(O)c1.Cl (racemic) | 104 | 94 | 97.4 (inactive) | 99 (inactive) |  | 
CCCCCC#CCC#CCC#CCC#CCCCC(=O)O [5,8,11,14-Eicosatetraynoic acid] | 105 | 86.7 | 93.3 (inactive) | 103 (inactive) |  | 
Nc1nc(N)c2nc(-c3ccccc3)c(N)nc2n1 [Triamterene] | 98.6 | 112 | 85.8 (inactive) | 102 (inactive) |  | 
CC(C)CNCc1ccc(-c2ccccc2S(=O)(=O)N2CCCC2)cc1.Cl | 96 | 99.2 | 88.9 (inactive) | 100 (inactive) |  | 
CC(C)=CCC[C@@H](C)[C@H]1CC[C@H]2[C@@H]3CC=C4C[C@@H](O)CC[C@]4(C)[C@H]3CC[C@]12C [(3beta)-cholesta-5,24-dien-3-ol] | 103 | 88.8 | 96 (inactive) | 101 (inactive) |  | 
CCCCCCCCCCCCCC=CC(O)C(CO)NC(C)=O (centres undefined) [C2 Ceramide] | 101 | 107 | 94.8 (inactive) | 102 (inactive) |  | 
CCn1cc(C(=O)O)c(=O)c2ccc(Cc3ccccc3)nc21 [Amfonelic acid] | 101 | 94.6 | 92.2 (inactive) | 95.4 (inactive) |  | 
CCCCCCCC/C=C\CCCCCCCC(=O)NCC(=O)O [[(9Z)-9-octadecenoylamino]acetic acid] | 99.2 | 100 | 96.9 (inactive) | 100 (inactive) |  | 
CCCCCC(O)C=CC1OC(=O)CC(O)C1CC=CCCCC(=O)O (centres undefined) [11-Dehydro-thromboxane B2] | 100 | 97 | 98.6 (inactive) | 102 (inactive) |  | 
